Each structure is given as a SMILES string. “And” between values parts separate entries of the source, which are not always exact repeats. Equal entries are not always repeated. Results filed as inconclusive are left out. Where a structure was tested more than once in an assay, its records may differ in their call. The source made the active and inactive calls. Unless noted, the call rests on the fitted dose curve; in most records, active means well fitted curve in the direction sought with a large enough effect; inconclusive means small, poorly fitted or top-dose-only effect, or another doubt; inactive means no such curve, though single readings can be large; an effect the other way counts as inactive or inconclusive.

Assay [1] is described as follows: qHTS Screen of the MIPE 4.0 Collection Against Ewings Sarcoma (RDES) (AID 1259252). Further: nearly all actives have a fitted effect of over 35% in size. Further: potency means the concentration at half of the fitted maximal effect. In outline: (§1)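 Dose series incubated 48 h with cells in RPMI plus 5% FBS, glutamine and penicillin/streptomycin; cell viability then quantified via CellTiter-Glo.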
Assay [2] is described as follows: qHTS Screen of the MIPE 4.0 Collection Against Ewings Sarcoma (TC71) (AID 1259253). Further: nearly all actives have a fitted effect of over 40% in size. Further: potency means the concentration at half of the fitted maximal effect. The procedure, abridged:
as §1
(In general: Quantitative high-throughput screening tests each substance at several concentrations.)

Assay [3] in a line: qHTS Screen of the MIPE 4.0 Collection Against Ewings Sarcoma (EW8) (AID 1259255). Further: nearly all actives have a fitted effect of over 35% in size. Further: potency means the concentration at half of the fitted maximal effect. In outline: as §1
Assay [4] can be described thus: qHTS Screen of the MIPE 4.0 Collection Against Ewings Sarcoma (TC32) (AID 1259256). Further: nearly all actives have a fitted effect of over 45% in size. Further: potency means the concentration at half of the fitted maximal effect. The procedure, abridged:
as §1

Assay [5] is described as follows: P-glycoprotein substrates identified in KB-3-1 adenocarcinoma cell line, qHTS therapeutic library screen (AID 1346986). Further: nearly all actives have a fitted effect of over 60% in size.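 Further: potency means the concentration at half of the fitted maximal effect; potency is for cytotoxicity meaning loss of cell viability.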 In outline: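 Viability by CellTiter-Glo after 72 h compound exposure at 37 degree C, 5% CO2. Cytotoxic call: curve class -1.1 to -2.4, maximum response >50%, AC50 < 10 uM, compared across KB-3-1 and P-gp-overexpressing KB-8-5-11.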
A short description of assay [6]: NS1 protein of Zika virus - qHTS assay to identify small molecule inhibitors in human HEK 293 cells (AID 1347053). Further: nearly all actives have a fitted effect of over 55% in size. Further: potency means the concentration at half of the fitted maximal effect. In outline:
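TR-FRET signal from two anti-ZIKV NS1 antibodies quantified NS1 in HEK 293 cells 24 h after MR766 infection at MOI = 0.5; compounds were added 1 h before virus. Uninfected cells and infected cells defined the NS1 normalization range.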

Assay [7] can be described thus: P-glycoprotein substrates identified in KB-8-5-11 adenocarcinoma cell line, qHTS therapeutic library screen (AID 1346987). Further: nearly all actives have a fitted effect of over 65% in size. Further: potency means the concentration at half of the fitted maximal effect. The procedure, abridged: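 Human cervical adenocarcinoma KB-8-5-11 cells, selected in colchicine to over-express P-gp and assayed without it, were exposed for 72 h to titrated compounds. An ATP-based luminescent viability signal gave AC50.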
Assay [8] can be described thus: Natriuretic polypeptide receptor (hNpr1) antagonism - Pilot counterscreen GloSensor control cell line (AID 1347045; calls by dose curve; further: series mostly up to about 38 µM). In outline: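 The SNP-driven cGMP luminescence signal (50 uM, 20 min, room temperature) was measured in GloSensor HEK293 control cells. Compounds were tested as a LOPAC titration series and preincubated for 30-50 min.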
The target in assay [9] is Atrial natriuretic peptide receptor 1 (Homo sapiens) (UniProt P16066). The assay can be described thus: Natriuretic polypeptide receptor (hNpr1) antagonism - Pilot screen (AID 1347049; calls by dose curve;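 further: agonist-evoked cGMP luminescence read 20 min after hNppA addition; potency means the concentration at half of the fitted maximal effect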). The procedure, abridged:
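cGMP-sensor HEK293/hNpr1 cells, 1500/well, plated overnight at 37C. 2% GloSensor reagent, 2 h RT. Compound (23 nL pin transfer) 30 min RT, baseline luminescence pre-read. 0.1 nM hNppA, 20 min RT, post-read.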

Assay [10] addresses T1, Tyrosine-protein phosphatase non-receptor type substrate 1 (Homo sapiens) + Leukocyte surface antigen CD47 (Homo sapiens) (UniProt P78324+Q08722). The assay can be described thus: CD47-SIRPalpha protein protein interaction - LANCE assay qHTS validation (AID 1347057; active means well fitted curve in the direction sought with a large enough effect in the signal ratio, with a control signal flat, not every such curve was filed as active; the % refers to the signal ratio; further: series mostly up to about 38 µM). The procedure, abridged:
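Inhibition of soluble CD47/SIRPalpha ectodomain association by titrated compounds, measured as 665/615 nm time-resolved FRET ratio after sequential 30 min room-temperature incubations.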
Background: Time-resolved FRET reads energy transfer from a long-lived donor to a nearby acceptor.

For assay [11], the target named is T1, Tyrosine-protein phosphatase non-receptor type substrate 1 (Homo sapiens) + Leukocyte surface antigen CD47 (Homo sapiens). Put plainly: CD47-SIRPalpha protein protein interaction - HTRF assay qHTS validation (AID 1347058; active means well fitted curve in the direction sought with a large enough effect in the signal ratio, not every such curve was filed as active; the % refers to the signal ratio; further: series mostly up to about 38 µM). In outline: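 Soluble extracellular domains (6His-CD47, Avi-tag-biotinylated SIRPalpha) in PBS pH 7.4 with 0.05% IGEPAL CA-630. Compounds were preincubated 30 min at RT with CD47 and anti-His-Eu, then SIRPalpha and SAV-XL665 were added. TR-FRET 665/615 ratio.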

T1 sequence (P78324 whole entry, looked up, the tested form may be a part): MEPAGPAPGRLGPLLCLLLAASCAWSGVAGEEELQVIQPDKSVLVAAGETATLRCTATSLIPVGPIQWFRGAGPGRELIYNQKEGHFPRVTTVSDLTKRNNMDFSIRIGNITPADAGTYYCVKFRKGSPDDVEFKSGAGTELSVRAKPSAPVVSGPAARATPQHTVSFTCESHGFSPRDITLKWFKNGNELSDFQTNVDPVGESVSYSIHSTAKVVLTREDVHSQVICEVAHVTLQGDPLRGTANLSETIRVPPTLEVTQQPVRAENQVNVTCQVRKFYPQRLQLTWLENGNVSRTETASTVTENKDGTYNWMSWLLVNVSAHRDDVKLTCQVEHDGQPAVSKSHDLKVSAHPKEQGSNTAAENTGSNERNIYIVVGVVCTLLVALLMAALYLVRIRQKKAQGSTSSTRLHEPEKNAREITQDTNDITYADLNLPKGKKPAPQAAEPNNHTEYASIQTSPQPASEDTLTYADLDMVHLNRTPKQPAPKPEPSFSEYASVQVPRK
T1 sequence (Q08722 whole entry, looked up, the tested form may be a part): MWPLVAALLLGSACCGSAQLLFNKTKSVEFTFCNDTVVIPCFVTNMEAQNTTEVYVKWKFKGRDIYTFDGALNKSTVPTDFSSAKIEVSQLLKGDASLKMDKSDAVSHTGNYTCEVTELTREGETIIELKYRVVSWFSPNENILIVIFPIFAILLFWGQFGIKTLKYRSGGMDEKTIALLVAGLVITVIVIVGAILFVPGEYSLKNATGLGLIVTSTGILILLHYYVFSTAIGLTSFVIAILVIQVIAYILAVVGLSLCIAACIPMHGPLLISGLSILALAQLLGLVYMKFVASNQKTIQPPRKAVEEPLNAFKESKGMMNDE
Chain of Atrial natriuretic peptide receptor 1 (Homo sapiens) (P16066 whole entry, looked up): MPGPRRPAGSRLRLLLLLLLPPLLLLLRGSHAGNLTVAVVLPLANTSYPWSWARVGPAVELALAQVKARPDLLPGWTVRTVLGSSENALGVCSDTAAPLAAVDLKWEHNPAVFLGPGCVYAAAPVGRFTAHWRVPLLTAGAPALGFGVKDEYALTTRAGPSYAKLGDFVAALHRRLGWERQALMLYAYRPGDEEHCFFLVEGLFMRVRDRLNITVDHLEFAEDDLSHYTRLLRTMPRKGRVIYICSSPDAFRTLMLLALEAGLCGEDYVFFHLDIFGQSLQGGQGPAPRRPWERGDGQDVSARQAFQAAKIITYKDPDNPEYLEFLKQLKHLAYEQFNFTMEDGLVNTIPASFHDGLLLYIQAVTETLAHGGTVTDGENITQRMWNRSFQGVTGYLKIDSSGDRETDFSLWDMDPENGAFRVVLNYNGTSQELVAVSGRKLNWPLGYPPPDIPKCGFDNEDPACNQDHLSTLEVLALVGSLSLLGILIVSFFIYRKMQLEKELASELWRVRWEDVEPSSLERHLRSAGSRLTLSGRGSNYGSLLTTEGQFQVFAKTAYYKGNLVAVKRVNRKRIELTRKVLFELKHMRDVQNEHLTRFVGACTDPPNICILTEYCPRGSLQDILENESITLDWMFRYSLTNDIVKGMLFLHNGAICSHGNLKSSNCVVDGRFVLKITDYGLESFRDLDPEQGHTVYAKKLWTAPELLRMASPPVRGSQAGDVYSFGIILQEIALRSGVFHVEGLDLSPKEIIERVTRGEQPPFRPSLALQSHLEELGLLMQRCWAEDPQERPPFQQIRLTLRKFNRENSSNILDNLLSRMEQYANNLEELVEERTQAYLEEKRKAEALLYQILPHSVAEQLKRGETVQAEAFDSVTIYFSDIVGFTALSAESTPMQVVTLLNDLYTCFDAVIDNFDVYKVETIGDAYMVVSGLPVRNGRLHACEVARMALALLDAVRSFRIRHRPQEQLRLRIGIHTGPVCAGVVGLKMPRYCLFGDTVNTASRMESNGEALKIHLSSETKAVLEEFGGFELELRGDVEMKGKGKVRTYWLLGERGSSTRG

As for `CCn1nnc2c(N3CCOCC3)nc(-c3ccc(NC(=O)Nc4ccc(C(=O)N5CCN(C)CC5)cc4)cc3)nc21`, the Potency in assay [1] is 14.8 nM (active); in [2] it was 41.8 nM (active); in assay [3], 6.6 nM (active); in assay [4] it was 7.4 nM (active); in assay [5], 58 nM (active).

As to `CN(C1CCc2c(c3ccccc3n2CC(=O)O)C1)S(=O)(=O)c1ccc(F)cc1` (configuration not stated), the Potency result in assay [1], in [2], in assay [3], in assay [4], in assay [5] and in assay [6] was “inactive” in each case.

Take `CCCn1c(=O)c2[nH]c(-c3cnn(Cc4cccc(C(F)(F)F)c4)c3)nc2n(CC)c1=O`: the Potency entry in [1], in assay [2], in [3], in assay [4], in [5] and in assay [7] was “inactive” throughout. Further, the Potency entry in assay [6] is “inactive”.

Take `Cc1cc(CN2CCN(c3c(Br)cnc4nc(-c5ccc(N6CCN(C)CC6)cc5)[nH]c34)CC2)no1`: the Potency in assay [1] was 14800 nM (active); in [2] it was 18700 nM (active); in assay [3], 935 nM (active); in [4], 1180 nM (active); in assay [7], 920 nM (active).

As for `CC(C)c1cc(C(=O)N2Cc3ccc(CN4CCN(C)CC4)cc3C2)c(O)cc1O`, the Potency in assay [1] was 469 nM (active); in [2], 235 nM (active); in assay [3] it was 372 nM (active); in assay [4], 209 nM (active); in [7] it was 92 nM (active).

In the case of `CCCCOc1c(C(=O)c2c(F)cc(C)cc2F)cnc2n[nH]cc12`, the Potency in assay [1] is 2960 nM (active); in assay [2], 2960 nM (active); in assay [3], 18700 nM (active); in [4], 16600 nM (active); in assay [5], “inactive and 3.66 µM (active)”. Besides, in [6], the Potency result is “inactive”.

Regarding `COc1cc(C)c(Sc2cnc(NC(=O)c3ccc(CNC(C)C(C)C)cc3)s2)cc1C(=O)N1CCN(C(C)=O)CC1` (configuration not stated), the Potency in [1] is 14800 nM (active); in assay [2] it was 18700 nM (active); in assay [3], 3720 nM (active); in assay [4] it was 5900 nM (active). Also, the Potency entry in [7] is “inactive”.

For `CC1(C)CC(=O)c2c(C(F)(F)F)nn(-c3ccc(C(N)=O)c(NC4CCC(OC(=O)CN)CC4)c3)c2C1` (configuration not stated), the Potency in [1] was 166 nM (active); in assay [2], 166 nM (active); in [3], 209 nM (active); in assay [4], 132 nM (active); in assay [7] it was 662 nM (active) and 820 nM (active). In addition, the Potency entry in assay [6] was “inactive”.

As for `NCC(=O)Nc1ccc(-n2nc(C(F)(F)F)cc2-c2ccc3c(ccc4ccccc43)c2)cc1`, the Potency in [1] was 20900 nM (active); in assay [2] it was 4180 nM (active); in assay [3], 18700 nM (active); in assay [4] it was 20900 nM (active); in [7] it was 14.8 µM (active) and 10.3 µM (active); in [6], 52.6 nM (active).

In the case of `OCCCNc1cc(-c2ccnc(Nc3cccc(Cl)c3)n2)ccn1`, the Potency was 166 nM (active) in [1]; 118 nM (active) in assay [2]; 148 nM (active) in assay [3]; 166 nM (active) in assay [4]; 83.3 nM (active) and 146 nM (active) in [7]; 418 nM (active) in assay [6].

For `O=c1c2ccccc2nc2n1CCc1c-2[nH]c2ccccc12`, the Potency entry in [1], in [2], in assay [3], in assay [4], in assay [7] and in assay [6] was “inactive” in each case. The compound was classed as inactive in assay [8], in assay [10] and in [11]. The Potency in assay [9] was 1510 nM (active).

Turning to `O=C(O)C1(Cc2cccc(Nc3nccs3)n2)CCC(Oc2cccc(Cl)c2F)CC1` (configuration not stated), the Potency in assay [1] was 4690 nM (active); in assay [2] it was 1660 nM (active); in [3], 743 nM (active); in assay [4], 372 nM (active); in assay [5], 517 nM (active). The Potency result in [6] is “inactive”.

Take `CNC(=O)CN1CCC(Oc2cc3c(Nc4cccc(Cl)c4F)ncnc3cc2OC)CC1`: the Potency is 14.8 nM (active) in [1], 52.6 nM (active) in assay [2], 105 nM (active) in assay [3] and 52.6 nM (active) in assay [4]. Further, the Potency result in [7] was “inactive”.

For the compound `COC(=O)Nc1nc2ccc(C(=O)c3ccc(F)cc3)cc2[nH]1`, the Potency was 743 nM (active) in [1]; 1050 nM (active) in assay [2]; 662 nM (active) in [3]; 372 nM (active) in assay [4]; 418 nM (active) and 1.03 µM (active) in assay [7].

Consider `CNC(=O)c1ccccc1Nc1nc(Nc2ccc(N3CCOCC3)cc2OC)ncc1Cl`, for which the Potency in assay [1] is 11800 nM (active); in assay [2] it was 1320 nM (active); in [3] it was 1480 nM (active); in assay [4] it was 662 nM (active); in [7] it was 1.87 µM (active) and 1.64 µM (active).

On to `CC[C@@]1(O)C(=O)OCc2c1cc1n(c2=O)Cc2cc3cc(O)ccc3nc2-1`, for which the Potency in assay [1] is 13.2 nM (active); in assay [2], 11.8 nM (active); in assay [3] it was 13.2 nM (active); in [4], 3.3 nM (active); in assay [7], 1.16 µM (active) and 1.05 µM (active); in assay [6], 33.2 nM (active).

As for `COc1cc2nccc(Oc3ccc(NC(=O)C4(C(=O)Nc5ccc(F)cc5)CC4)cc3)c2cc1OC`, the Potency in assay [1] was 1320 nM (active); in assay [2] it was 2350 nM (active); in [3], 1050 nM (active); in assay [4], 1660 nM (active); in assay [7] it was 16.6 µM (active) and 9.2 µM (active).

For the compound `CC(C)c1nn(-c2c(Cl)cccc2Cl)c2nc(Cc3ccc(OCCO)cc3)[nH]c(=O)c12`, the Potency is 187 nM (active) in assay [1]; 132 nM (active) in assay [2]; 148 nM (active) in assay [3]; 105 nM (active) in [4]; 118 nM (active) and 103 nM (active) in assay [7]; 166 nM (active) in assay [6].

With `CC(C)CC(=O)Nc1n[nH]c2c1CN(C(=O)C1CCN(C)CC1)C2(C)C`, the Potency in assay [1] was 296 nM (active); in [2] it was 743 nM (active); in assay [3], 1320 nM (active); in [4], 833 nM (active); in [6] it was 26400 nM (active). The Potency result in [7] was “inactive”.

As for `Cc1cc(Nc2ncnc3ccc(-c4ccc(CNCCS(C)(=O)=O)o4)cc23)ccc1Oc1ccn2ncnc2c1`, the Potency in assay [1] was 18700 nM (active); in assay [2] it was 14800 nM (active); in assay [3], 16600 nM (active); in [4], 16600 nM (active). In addition, the Potency entry in assay [7] and in assay [6] was “inactive” each time.

These data come from PubChem BioAssay (NCATS).
